Experimental data: PubChem BioAssay AID488890 (Southern Research Specialized Biocontainment Screening …, 2010)
Among all 320,000 compounds or so, about 1,300 (0.41%) were called active. Another 3% or so got no clear call; they are omitted. How the calls were made is not given here. These entries were drawn from the full list. Entries with a potency or affinity are not part of this list.

experiment: growth inhibition of non-replicating M. tuberculosis (AID 488890); conditions: Mycobacterium tuberculosis non-replicating, at 25 µM, stronger effect = higher value;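 further: plate controls were DMSO cells for no effect and high antibiotic wells for full effect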

Structure (SMILES)	inhibition [%]
COc1ccc(CN2CCNC(=O)C2CC(=O)N(C)Cc2nccn2C)cc1OC (stereo not given)	-4.39
NS(=O)(=O)c1ccc(CNC(=O)c2ccc3c(c2)OCO3)cc1	-8.29
CC1CCC2C(=O)N(c3cccc(C(=O)Nc4ccc(F)cc4)c3)C(=O)C2C1 (stereo not given)	0.0133
Cc1cc(C)c[n+](CC(=O)c2ccc(C)c([N+](=O)[O-])c2)c1	11.3
COc1ccc(Cl)cc1NC(=O)CN(C)C(=O)/C=C/c1ccco1	25.2
CCc1nc2ccccc2n1CC(=O)N1CCN(S(=O)(=O)c2cccc(C(F)(F)F)c2)CC1	11.4
Cc1ccc(NC(=O)C2CCN(C(=O)c3ccc(Cl)cc3)CC2)nc1	11.3
C/C(=N\Nc1ccc(Cl)cc1)c1ccncc1	31.7
Cc1ccc(OCC(=O)N/N=C/c2ccco2)cc1	36.5
CCCC(=O)Nc1ccc(C(=O)N/N=C/c2ccc([N+](=O)[O-])o2)cc1	77.6
Cc1ccc(NC(=O)CCC(=O)N/N=C/c2ccc([N+](=O)[O-])o2)cc1C	8.35
CCCOc1ccc(CCC(=O)N/N=C/c2ccco2)cc1	64.4
Cc1ccccc1OCC(=O)N/N=C/c1ccc([N+](=O)[O-])o1	78.1
CCCOc1ccc(CCC(=O)N/N=C/c2ccncc2)cc1	25.7
O=S(=O)(Nc1ccc(Nc2ccccc2)cc1)c1ccc(F)cc1	45.8
O=C(COC(=O)c1ccc2ncsc2c1)NCc1ccccc1Cl	19.4
CC(=O)Nc1ccc(S(=O)(=O)N2CCSC2C(=O)O)cc1 (stereo not given)	1.73
CCN(CC)S(=O)(=O)c1ccc(Oc2ccccc2)cc1	30.3
COc1ccc2c(Cl)c(C(=O)N/N=C/c3c(C)[nH]c4ccccc34)sc2c1	-5.52
CC(C)C(c1nnnn1Cc1ccccc1)N1CCc2ccccc2C1 (stereo not given)	11
Cc1cccc(N2C(=O)/C(=C/c3ccccn3)SC2=S)c1	0.34
Cc1ccc(C)c2[nH]c(=O)c(CCNC(=O)c3ccc(Br)o3)cc12	-3.61
COc1ccc(CCNC(=O)COc2ccc(-c3ccc(C)cc3)cc2)cc1OC	25.9
O=C(Nc1ccc(Cl)c(Cl)c1)Nc1ccc(Br)cc1F	75.2
O=[N+]([O-])c1ccc(-n2nnnc2-c2ccccc2)cc1	-9.53

Structure (SMILES)	inhibition [%]
O=[N+]([O-])c1cccc(-c2nnnn2-c2cccc(F)c2)c1	-0.82
CC(C)[C@H](NC(=O)C1CCN(S(=O)(=O)c2ccc(F)cc2)CC1)C(=O)NCc1ccco1	8.72
COc1cc(OC)cc(C(=O)N[C@H](C(=O)OCC(N)=O)C(C)C)c1	-12.8
CCNC(=O)N(C)C[C@H]1N[C@@](C)(C(=O)OC)[C@H]2C(=O)N(C)C(=O)[C@@H]12	2.38
CNC(=S)NNc1nc(N2CCOCC2)nc(N2CCOCC2)n1	-5
Cc1ccc(NC(=O)C2=C(O)c3sccc3N(C)S2(=O)=O)cc1	18.9
CN1c2ccsc2/C(=N/NC(=O)c2c(F)cccc2F)CS1(=O)=O	-25.7
CCCC(=O)N/N=C1\CS(=O)(=O)N(C)c2ccsc21	1.81
Cc1cccc(C(=O)N/N=C2\CS(=O)(=O)N(C)c3ccsc32)c1	56.1
Cc1ccccc1NC(=O)C1C2C=CC(C3CC23)C1C(=O)O (stereo not given)	-10.4
Cc1ccc(NC(=O)c2ccc3snnc3c2)cc1C	-6.47
O=C(CCN1CCN(C/C=C/c2ccccc2)CC1)Nc1ccccc1F	-1.04
COc1ccc2[nH]c(=O)c(C(=O)O)cc2c1	-0.72
O=C(N/N=C/c1ccccn1)c1ccncc1	75.3
O=C(N/N=C/c1ccccn1)c1ccc(NC(=O)c2cccc([N+](=O)[O-])c2)cc1	7.23
O=C(N/N=C/c1ccccn1)c1ccc([N+](=O)[O-])cc1Cl	74.4
O=C(N/N=C/c1ccc2nccnc2c1)c1cccc([N+](=O)[O-])c1	-21.3
CCCCC(CCC(=O)Nc1ccn(-c2ccccc2)n1)C(=O)O (stereo not given)	-15.5
Cc1nnc(C)n1N	-10.3
COc1ccc(NC(=O)CN2CCN(C(=O)C3CCCO3)CC2)c(OC)c1 (stereo not given)	-13.5
O=C(NC1CCOc2ccccc21)c1ccccn1 (stereo not given)	75.5
O=C(NC1CCCc2ccccc21)c1ccc(Cl)nc1 (stereo not given)	72.1
O=C(O)c1cc(N/N=C/c2c(O)ccc3ccccc23)ccc1Cl	0.25
COc1ccc2ccccc2c1/C=N/Nc1ccc(Cl)c(C(=O)O)c1	-12.5
CC(C)(C)OCC1CO1 (stereo not given)	-2.36

Structure (SMILES)	inhibition [%]
Cc1ccccc1SCC(=O)Nc1ccc(N2CCOCC2)cc1	0.16
COc1ccccc1Nc1nn2c(=O)c3ccc(C(=O)N4CCC(C)CC4)cc3nc2s1	33.4
COc1ccc(OCCNc2cc(Cl)ccc2[N+](=O)[O-])cc1	-1.86
COc1nc(OC)nc(Oc2ccc(Cl)cc2[N+](=O)[O-])n1	2.78
CCc1ccccc1OCCCN1CCCC1	4.44
Cc1cc(-n2cnnn2)ccc1C(C)C	9.21
Nc1cccn2c(-c3ccc(Cl)c(Cl)c3)cnc12	54.7
Cn1c(-c2ccc(Cl)cc2)cnc1N	52.6
COc1ccc(C(C)=O)cc1CSc1nc(C)cc(C)n1	6.97
O=C(O)C(Br)CBr (stereo not given)	20.6
Cc1cc(C)c2c(=O)n(CC(=O)N3CCC(N4CCCCC4)CC3)sc2n1	-11.9
Cc1cc(C)c2c(=O)n(CC(=O)NC3CCCC3)sc2n1	6.3
Cc1cccc(N2CCN(C(=O)Cn3nc(C)n4cccc4c3=O)CC2C)c1 (stereo not given)	-17.1
CCCNC(=O)Cn1sc2nc(C)cc(C)c2c1=O	2.63
Cc1c(Cl)cccc1NC(=O)Cn1cc(C(F)(F)F)cc(Cl)c1=O	3.98
Cc1c(Cl)cccc1NC(=O)Cn1cccc1	4.11
COCCCn1nnnc1SCC(=O)N1c2ccccc2CC1C (stereo not given)	0.95
CC(=O)Nc1ccc2c(c1)C(=O)N(C1CCCCC1)C2=O	-7.24
CCOc1ccc(OCCC(=O)OCC(=O)N2CCN(S(=O)(=O)c3ccc(Cl)cc3)CC2)cc1	40.6
Cc1ccc(NC(=O)C(C)SCc2nc3sc(C)c(C)c3c(=O)[nH]2)nc1 (stereo not given)	-7.05
C[C@H](NC(=O)[C@@H]1Cc2ccccc2CN1C(=O)OC(C)(C)C)C(=O)NCC1CCCO1 (stereo not given in full)	6.8
CC(=O)Nc1nc2ccccc2n1CCN(C)C	14.6
Nc1nc2ccccc2n1CCOc1ccc(Cl)cc1	79
Nc1nc2ccccc2n1CCOc1ccc(F)cc1	11
O=C(O)c1ccc(NCc2nc3ccccc3n2CCOc2ccccc2Cl)cc1	30.7
